Shown are actives, neighbours in structure and some others; about 6.2% of the full set was active somewhere.
ATXN2 expr inh – inhibitors of ATXN2 expression. hit rate 0.72% among 360,000. HEK-293 ATXN2-luciferase reporter, luminescence, 24 h. AID 1745845. Potency, µM (titrated, usually from 57 µM), for the others: at the highest dose activity change, negative = inhibition, usual class: inhibitors; note: % is set by controls: 0 for no effect and ±100 for the full control effect; nearly all actives have a fitted effect of over 55% in size
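ATXN2-luciferase reporter cells (luciferase flanked by upstream and downstream ATXN2 gene portions) were treated 24 h at 37 °C with compounds at up to 57 uM. SteadyGlo luminescence gave expression; GF-AFC fluorescence gave viability.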
KB-3-1 cytotox – KB-3-1 parental cell cytotoxicity; KB-3-1 viability, CellTiter-Glo ATP luminescence, 72 h; Potency, µM (highest dose often 46.1 µM), actives largely listed as cytotoxic; hit rate 1.4% among 400,000; note: % is set by controls: 0 for no effect and ±100 for the full control effect; nearly all actives have a fitted effect of over 60% in size
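KB-3-1 cells, DMEM (no phenol red) + 10% FBS; compound by pin transfer, 72 h, 37 °C. Readout: CellTiter-Glo luminescence after 10 min. Data normalized, curve-fitted.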
HT1080-NT tox – kills 2HG-producing HT-1080-NT fibrosarcoma cells. HT-1080-NT fibrosarcoma viability, CellTiter-Glo ATP luminescence, 48 h. Potency, µM (top dose mostly 46.1 µM), for inactives: at the highest dose activity, negative = less viability, usual class: cytotoxic. hit rate 1.6% among 360,000. AID 686970;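 note: NT is the 2HG producing partner of a matched IDH1 knockdown line; 0% = DMSO-treated cells and -100% = media-only wells without cells; nearly all actives have a fitted effect of over 55% in size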
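Compounds were tested in concentration-response format on HT-1080-NT cells for 48 hours at 37 degrees C. Cell viability came from CellTiter-Glo luminescence; curves were classified by r2, response magnitude and activity.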
HT1080 IDH1KD tx – HT-1080 IDH1 knockdown cell toxicity (counter line); HT-1080 IDH1 knockdown viability, ATP luminescence, 48 h; Potency, µM (titrated, usually from 46.1 µM), for the others: at the top dose activity, negative = toxicity, actives largely listed as cytotoxic; hit rate 2% among 360,000;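 note: 0% = DMSO wells and -100% = cell-free medium wells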
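Cytotoxicity counter-line: IDH1KD HT-1080, 48 h, CellTiter-Glo. Curves classed by r2, magnitude and activity.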
ATXN viability – reduces viability in counter-screen for ATXN expression inhibitors. S2 cells (HEK-293 line with an ATXN2-luciferase reporter) viability, CellTiter-Fluor protease fluorescence, 24 h. Potency, µM (titrated, usually from 56.7 µM), actives largely listed as cytotoxic. hit rate 0.49% among 400,000; note: nearly all actives have a fitted effect of over 40% in size
KB-V1 cytotox – KB-V1 MDR subline cytotoxicity; KB-V1 MDR cells viability, CellTiter-Glo, 72 h; Potency, µM (doses to about 46.1 µM), usual class: cytotoxic; hit rate 3.4% among 400,000; note: % is set by controls: 0 for no effect and ±100 for the full control effect; nearly all actives have a fitted effect of over 60% in size
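KB-V1 cells (P-gp-expressing MDR subline of KB-3-1) in phenol-red-free DMEM with 10% FBS were exposed to library compounds over a concentration series for 72 h at 37 degrees C. Viability read by CellTiter-Glo luminescence; concentration-effect curves fitted after normalization.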
Starred values were filed as active, the others as inactive; i = inactive; ? = inconclusive; . = no result shown; ! = not confirmed by another sample; [ ] = dose if it differs, or a comment. Calls come from the whole dose curve; as a rule, active = well fitted curve in the direction sought with a large enough effect; inconclusive = small, poorly fitted or top-dose-only effect, or another doubt; inactive = no such curve, though single readings can be large; an effect the other way counts as inactive or inconclusive. Potency is the fitted concentration of half-maximal effect.

SMILES	ATXN2 expr inh	KB-3-1 cytotox	HT1080-NT tox	HT1080 IDH1KD tx	ATXN viability	KB-V1 cytotox
Cc1cc(-c2nn3c(-c4ccccc4)nnc3s2)c2ccccc2n1	-15%	?	-2%	-17%	i	1µM*
Cc1ccc(S(=O)(=O)NNC(=O)NC23CC4CC(CC(C4)C2)C3)cc1	18%	i	-1%	-9%	i	21µM*
CCOC(=O)Cn1c(=O)n(C2CCCCC2)c2nc(-c3ccc(CC)cc3)nc(C(N)=O)c21	11%	8.2µM*	.	.	i	i
COc1cc(-c2oc3ccc(C)cc3c(=O)c2O)cc(OC)c1OC	?	?	.	.	.	23µM*
COc1ccc(C(=O)OCC(=O)NC2CC2)cc1S(=O)(=O)Nc1ccc(C)cc1	4%	i	4%	-1%	i	i
CCc1nn(CC(=O)N2CCN(Cc3ccc4c(c3)OCO4)CC2)c(=O)c2cc3occc3n12	-7%	i	-2%	-20%	i	18µM*
C=C1[C@@H](O)[C@H](CC(C)C)N(Cc2ccccc2Br)S1(=O)=O	-28%	?	23µM*	?	.	i
CCN1CCN(c2cc(C)c3cc(NC(=O)c4ccc(OC)c(OC)c4)ccc3n2)CC1	-8%	3.7µM*!	-25%	?	?	4.1µM*!
Cc1cccc(NC(=S)/N=C(\N)Nc2nc(C)c3cc(C)ccc3n2)c1	-22%	i	-2%	-2%	?	23µM*
COc1ccc(NS(=O)(=O)c2cc(NC(=O)c3ccc(Cl)cc3)ccc2N2CCOCC2)cc1	-16%	?	2.3µM*	2.6µM*	?	5.8µM*
COC(=O)NCC(c1ccco1)N1CCN(c2ccc(OC)cc2)CC1 (centres undefined)	1%	i	3%	4%	i	i
CCOC(=O)c1sc(=S)n(C)c1NC(=O)c1ccc(C(C)(C)C)cc1	-25%	?	?	16µM*	?	?
O=C1CC(SC(=NCc2ccc3c(c2)OCO3)Nc2ccccc2)C(=O)N1c1ccccc1 (centres undefined)	-15%	i	-1%	-9%	i	i
CCOc1ccc(-n2c(SCC(=O)N3CCOCC3)nc3c([nH]c4ccccc43)c2=O)cc1	3%	i	.	.	i	?
COc1ccc(Cc2c(-c3ccc(OC)c(OC)c3)nc3ccc(C)cn23)c(C)c1	3%	i	-29%	?	?	i
Cc1ccc(S(=O)(=O)N2CCCc3cc(NS(=O)(=O)c4cc(F)ccc4F)ccc32)cc1	?	?	.	.	?	i
O=C(c1cccc(N2CCCC2=O)c1)N1CCN(c2cccc(Cl)c2)CC1	.	5.2µM*	?	13µM*	i	?
CC(C)Oc1ccc(C(=O)OC(C)C(=O)Nc2nc(-c3cccc([N+](=O)[O-])c3)cs2)cc1 (centres undefined)	.	i	-4%	-2%	i	i
CCOc1ccc2nc3cc(NCc4ccc(OC)cc4)ccc3c(N)c2c1	.	?	?	?	i	i
CC(=O)NCCNC(=O)C1(C)Cc2c(-c3ccccc3)ccnc2O1 (centres undefined)	3%	i	?	1%	i	i
CCOc1ccc(Nc2nc3c(c(=O)[nH]2)CCCC3)cc1	6%	i	17%	12%	i	18µM*
CN1CCc2c(c3cnc4cc(Cl)ccc4c3n2C)C1	.	i	.	.	.	i
CC(=O)C1=C(C)NC(SCC(=O)c2ccc(F)cc2)=C(C#N)C1c1ccco1 (centres undefined)	22%	i	?	?	i	i
CC(C)Cn1c(N)c(C(=O)COC(=O)c2cc(C3CC3)nc3ccccc23)c(=O)n(C)c1=O	?	?	21µM*	?	?	?
CCCCNC(=S)N(C)/N=C/c1c(C)[nH]c2ccccc12	-7%	i	-27%	-25%	i	?
SMILES	ATXN2 expr inh	KB-3-1 cytotox	HT1080-NT tox	HT1080 IDH1KD tx	ATXN viability	KB-V1 cytotox
COC(=O)[C@@]12C[C@@H](CC(=O)NCCc3ccccc3OC)C(=O)N(Cc3ccc4c(c3)OCO4)C1=CCC(C)(C)C2	.	i	?	?	.	?
NCCCCNc1ncnc2ccc(-c3ccc4c(c3)OCO4)cc12	.	i	.	.	.	i
COc1ccc(CCNC(=O)c2c(C)oc3ncn(CC(C)C)c(=O)c23)c(OC)c1	-12%	i	.	.	i	i
C=CCc1c(C)nc(SC)nc1Nc1ccccc1	-9%	i	-3%	-4%	i	?
COc1cc(/C=N/NC(=O)c2csc3c2CCCC3)cc(OC)c1O	3%	i	5%	-2%	i	i
CCC(C)Sc1cc(C(F)(F)F)c(C(=O)Nc2ccc(Cl)cc2)cn1 (centres undefined)	?	i	?	23µM*	i	?
O=C(CNC(=O)c1cccc(S(=O)(=O)N2CCc3ccccc32)c1)Nc1ccccc1Br	-18%	i	-7%	-13%	i	9.2µM*
COc1nc(NC(C)(C)C)nc(Oc2ccc(=O)n(-c3ccccc3)n2)n1	1%	i	1%	-10%	i	21µM*
CCOc1nc(NC(=O)NS(=O)(=O)Oc2cccc(Cl)c2)nc(-c2ccccc2)n1	4%	0.0016µM*!	1%	20%	i	i
CC1CC(C)CN(C(=O)c2cccc(S(=O)(=O)NCc3ccccc3)c2)C1 (centres undefined)	-22%	i	-6%	-3%	i	i
Cc1ccc(CSC2=Nc3ccccc3C3=NC(CC(=O)NCc4cccs4)C(=O)N23)c(C)c1 (centres undefined)	.	i	.	.	.	i
CC(O)(COc1ccccc1)c1ccc2c(c1)CN(Cc1cccc3cccnc13)CCO2 (centres undefined)	.	.	.	.	i	.
COc1cccc(/C=N/NC(=O)CNC(=O)C2COc3ccccc3O2)c1O (centres undefined)	8.9µM*	?	?	?	i	i
O=C(NCCCNc1nc(Nc2cccc(NC(=O)N3CCCC3)c2)ncc1I)c1cccs1	14µM*	.	.	.	.	.
CC(=O)CC1N(S(=O)(=O)c2ccc(C)cc2)c2ccccc2N1S(=O)(=O)c1ccc(C)cc1	.	i	11%	7%	.	?
COC(=O)c1ccc(C(=O)OC)c(NC(=S)N2CCCCC2C)c1 (centres undefined)	20%	i	15%	8%	i	15µM*
CCCCN(C)CCN1C(=O)C2C(C(=O)Nc3ccc(OC)cc3)C3C=CC2(O3)C1C(=O)NC1CCCCC1 (centres undefined)	-19%	i	-1%	-5%	?	i
COC(=O)c1c(OCc2cccnc2)cc(=O)n2c1CCN(C(=O)c1c3c(nn1C)CCCC3)CC2	.	.	.	.	i	.
Cc1ccc(-n2nnnc2SCC(=O)N2CCc3ccccc3C2)c(C)c1	-8%	i	6%	1%	i	7.3µM*
CCOc1ccccc1CNC(=O)C1CCN(S(=O)(=O)c2ccc3[nH]c(=O)ccc3c2)CC1	9%	i	.	.	i	?
O=C(c1ccc(N2CCC(NCCCn3ncc4ccccc43)CC2)cc1)N1CCc2ccccc2C1	.	.	.	.	i	.
